The results in this text go back to PubChem BioAssay (EPA / NIEHS).

The structures appear in SMILES notation. The source made the active and inactive calls. How the source made its calls: active means hit-call score of the fitted dose curve at least 0.9, where 1 is the maximum; inactive means score below 0.9.

Read-out in the experiment: adenosine kinase (ADK) gene, ADK (gene 132)
In words: LTEA_HepaRG_ADK: Life Technologies and Expression Analysis (LTEA) Assay for adenosine kinase (ADK) gene using HepaRG (AID 2283471). Conditions: mRNA level, 48 h; actives raise or lower the signal. As to the method:
LTEA_HepaRG is a cell based, multiplexed-readout assay that uses HepaRG, a human liver cell line, with measurements taken at 48 hours after chemical dosing on a 96-well plate.LTEA_HepaRG_ADK is one of 102 assay component(s) measured in the LTEA HepaRG cell culture assay. It is a marker of Steatosis.Data from the assay component LTEA_HepaRG_ADK was analyzed into 1 endpoint. This assay endpoint, LTEA_HepaRG_ADK, was analyzed with bidirectional fitting relative to DMSO as the negative control and baseline of activity. Using a type of inducible reporter, measures of mRNA induction for gain or loss-of-signal activity can be used to understand regulation of transcription factor activity. To generalize the intended target to other relatable targets, this assay endpoint is annotated to the kinase intended target family, where the subfamily is steatosis.
A total of 1060 chemcials from the ToxCast library were tested in eight-point concentration-response experiments. Cell culture and cytotoxicity assays were conducted at Thermo Fisher Scientific's Custom Services facility (Madison, WI). A single lot of human HepaRG cells (Thermo Fisher Scientific, Frederick, MD) was used for the cell culture experiments. 96-well format collagen type I coated plates of human HepaRG cells were prepared using established methods. Briefly, cryopreserved HepaRG cells were thawed, plated at a density of approximately 100,000 cells/well in HepaRG Thaw, Plate, and General Purpose media (HPRG770, Thermo Fisher Scientific), and incubated for 48 hours. 0.5% DMSO was selected as vehicle control to balance the requisite need of DMSO in HepaRG cultures to maintain differentiation (for example, baseline metabolism, proportions of hepatocytes vs. cholangiocytes), while enabling further hepatic receptor pathway activation (for example, PXR and CAR) in response to chemical exposure. 48 hours after plating, the culture medium was replaced with HepaRG Serum-Free Incudtion Media. Cells were exposed to each test chemical in duplicate and maintained in CO2 incubators for another 48 hours. Chemical plates were thawed to room temperature and 200x concentrations of treatment groups were prepared. 8-point conentration-reponse curves were made with the highest exposure at 100 uM, followed by half-log dilutions, all in 0.5% DMSO. Each test plate contained variouse controls, induction positive controls (1mM phenobarbital), cytotoxicity positive controls ([…] aflatoxin B1), vehicle controls (0.5% DMSO), and total lysis controls (0.5% DMSO). Cell morphology images were taken using an Essen IncuCyte FLR automated microscope, with six 96-well plates imaged in about 24 minutes. Images were captured and exported and JPEG files. Spent culture media was transfered to black-well plates for the LDH assay, and remaining media was sorted at -80 C for later use. Cells were treated with RLT buffer and frozen until shipped for gene expression analysis. Total RNA was isolated from the cell suspension in 75 uL of Buffer RLT (Qiagen, Germantown, MD 20874) by Quintiles/Expression Analysis (Durham, NC) using a custom isolation procedure. Total RNA from each plate well was transferred to a preamplification plate. Fluidigm's 96.96 Dynamic ArrayTM (Fluidigm, Amsterdam, the Netherlands) technology was used for gene expression analyses by quantitative reverse transcription polymerase chain reaction (qRT-PCR, performed by Quintiles/Expression Analysis, Durham, NC)89. Standard TaqManTM Assays (Applied Biosystems/ThermoFisher Scientific, Foster City, CA) were used to assess the expression of 93 genes selected based on their selectivity and sensitivity to important hepatic receptors known to be modulated by environmental chemicals; importance in human hepatocyte functionality; and hepatotoxicity. […]
`Cc1occc1C(=O)Nc1ccc(C(=O)N2CCC(F)(F)/C(=C\C(=O)N3CCC(N4CCCCC4)CC3)c3ccccc32)cc1`: the result was inactive.

Consider `CC[C@H](NC(=O)c1cc(F)ccc1NS(=O)(=O)c1cccc2cccnc12)c1ccccc1`, for which the molecule was called inactive.

As to `Cc1cn([C@H]2C[C@H](N=[N+]=[N-])[C@@H](CO)O2)c(=O)[nH]c1=O`, the molecule was classed as inactive.

Take `O=C=NCCCCCCN=C=O`: the molecule was called inactive.

For `CO[C@H]1/C=C/O[C@@]2(C)Oc3c(C)c(O)c4c(O)c(c(/C=N/N5CCN(C)CC5)c(O)c4c3C2=O)NC(=O)/C(C)=C\C=C\[C@H](C)[C@H](O)[C@@H](C)[C@@H](O)[C@@H](C)[C@H](OC(C)=O)[C@@H]1C`, the outcome was inactive.

Turning to `Cc1ncc(CO)c(CO)c1O`, the call was inactive.

With `OCCO`, the molecule was called inactive.

`O=c1ccc2ccccc2o1`: the outcome was inactive.

`COc1cc(C(=O)NC2CCN(C)CC2)ccc1Nc1ncc2c(n1)N(C1CCCC1)CC(F)(F)C(=O)N2C`: the outcome was inactive.

One may read the AC50 as the concentration at which the activity in the assay is half-maximal. On to `CN(C)c1ccc(C(=C2C=CC(=[N+](C)C)C=C2)c2ccc(N(C)C)cc2)cc1`, for which the AC50 is 20.7 µM (active).

On to `O=C1O[C@H]([C@@H](O)CO)C(O)=C1O`, for which the molecule was called inactive.

As to `COc1cccc([C@H](O)C2CCN(CCc3ccc(F)cc3)CC2)c1OC`, the outcome was inactive.

For `CCN(Cc1cccc(S(=O)(=O)O)c1)c1ccc(C(=C2C=CC(=[N+](CC)Cc3cccc(S(=O)(=O)O)c3)C=C2)c2ccccc2S(=O)(=O)[O-])cc1`, the outcome was inactive.

On to `CCCCCCCCCCCCO`, for which the molecule was classed as inactive.

Regarding `CCOC(=O)O[C@H](C)OC(=O)c1ccc2c(c1)cc(C(=O)NC1CCN(C(C)C)CC1)n2Cc1cc(-c2ccc(Cl)s2)on1`, the molecule was called inactive.

As to `O=C1CCC(C2CCCCC2)CC1`, the molecule was classed as inactive.

In the case of `C[C@]12CC[C@@H]3c4ccc(O)cc4CC[C@H]3[C@@H]1CC[C@H]2O`, the result was inactive.

As for `CCCC(=O)OCCC(C)C`, the molecule was called inactive.

For `Cc1oc2c(NC(=O)c3c(Cl)cccc3Cl)cccc2c1C(C)(C)O`, the outcome was inactive.

Turning to `Cc1cccc2ccccc12`, the molecule was classed as inactive.

For the molecule `CCN(Cc1cccnc1)C(=O)c1cccc(Cl)c1[C@]1(C)C(=O)N(Cc2ccc(OC)cc2OC)c2ccc(Cl)cc21`, the call was inactive.

As to `Cc1cc(F)ccc1-c1cc(N2CC[C@@H](O)[C@H]2CO)ncc1N(C)C(=O)C(C)(C)c1cc(C(F)(F)F)cc(C(F)(F)F)c1`, the molecule was called inactive.

As to `CCCCCCCCN(C)CCCCCCCC`, the outcome was inactive.

Regarding `O=C(O)c1ccccc1-n1cc(C(=O)O)c(=O)c2cc(Nc3c(F)cc(F)cc3Cl)c(Cl)cc21`, the outcome was inactive.

For the molecule `c1ccc(C[n+]2cccc3ccccc32)cc1`, the molecule was called inactive.

As for `CC1(C)NC(=O)N(c2ccc([N+](=O)[O-])c(C(F)(F)F)c2)C1=O`, the molecule was called inactive.

Take `NCc1cccc(C2CCN(C(=O)c3ccc(C#Cc4ccccc4F)o3)CC2)c1`: the call was inactive.

Regarding `CC(C)(C)c1cc(/C=C2\SC(N)=NC2=O)cc(C(C)(C)C)c1O`, the half-maximal activity concentration (AC50) was 23.5 µM (active).

As for `CC[C@@H]1C[C@H](N(Cc2cc(C(F)(F)F)cc(C(F)(F)F)c2)C(C)=O)c2cc(C(F)(F)F)ccc2N1C(=O)OC(C)C`, the molecule was called inactive.

Turning to `O=C(OCCCCCCOC(=O)c1ccccc1)c1ccccc1`, the molecule was classed as inactive.

Consider `CCCCCCCCCCCC[N+](C)(C)C`, for which the molecule was called inactive.

Regarding `CCCCOC(=O)c1ccc(O)cc1`, the molecule was called inactive.

For `OC12N=C(c3ccccc3)SC1Cc1cc(Cl)ccc12` (stereo not given), the molecule was classed as inactive.

In the case of `CC(C)(O)c1ccc(CNC(=O)c2cccnc2Oc2ccc3nonc3c2)cc1`, the outcome was inactive.

For `CCCCCCCC[Si](OCC)(OCC)OCC`, the outcome was inactive.

Consider `O=c1[nH]sc2ccccc12`, for which the outcome was inactive.

Turning to `CCCCCCCCCCCO`, the molecule was called inactive.

For `CCO[Si](CCCNC(N)=O)(OCC)OCC`, the molecule was classed as inactive.

Turning to `O=C(O)Cn1c(=O)n(Cc2ccc(Br)cc2F)c(=O)c2ccc(Cl)cc21`, the outcome was inactive.

On to `CCCCOC(=O)CC(CC(=O)OCCCC)(OC(C)=O)C(=O)OCCCC`, for which the molecule was called inactive.
